Assay outcomes (PubChem BioAssay)
CtBP-E1A inh – inhibitors of CtBP/E1A interaction | AlphaScreen GST-E1A/His-CtBP binding, 1536-well; hits give low values | activity change, % (concentration not given with the values) | hit rate 0.49% among 340,000; in the data active means activity change below about -65%; inconclusive means mostly about -30% to -63%; further: on the % scale 0 is the no-effect control and ±100 the full control effect
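Homogeneous bead-based format: GST-tagged E1A captured on glutathione donor beads, His-tagged CtBP on nickel acceptor beads; compounds precede bead addition by 2 h at 37 °C.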
G9a inh – inhibitors of human histone lysine methyltransferase G9a. hit rate 8.8% among 350,000. AID 504332. Potency, µM (top dose mostly 102 µM), inactives show at the highest dose activity, negative = inhibition, most hits filed as inhibitors. G9a H3K9 monomethylation, AlphaScreen, 2 h; further: potency means the concentration at half of the fitted maximal effect; on the % scale 0 is the no-effect control and ±100 the full control effect; nearly all actives have a fitted effect of over 75% in size
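Using a bead-based AlphaScreen, monomethylated H3K9 product from 2 h room-temperature reactions (G9a 20 nM, peptide 500 nM, SAM 20 uM) was detected with 0.5 ug/mL rabbit anti-H3K9me1 antibody.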
BAZ2B inh – blocks human BAZ2B; Q9UIF8; AlphaScreen BAZ2B-H3K14Ac peptide displacement; Potency, µM (doses to about 114 µM), without a hit: at the highest dose activity change, negative = inhibition, hits mostly inhibitors; hit rate 4.4% among 360,000; AID 504333; further: potency means the concentration at half of the fitted maximal effect; on the % scale 0 is the no-effect control and ±100 the full control effect; nearly all actives have a fitted effect of over 60% in size
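AlphaScreen displacement of biotin-H3(5-23)K14Ac peptide (50 nM final) from BAZ2B (50 nM final) in PBS pH 7.4, 0.01% Tween-20; complex preformed 30 min RT, then compounds (top 110 uM) 30 min RT, beads 20 min dark.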
JMJD2A Tudor inh – inhibitors of human JMJD2A Tudor domain | AlphaScreen JMJD2A-Tudor / H3K4me3 peptide binding | Potency, µM (titrated, usually from 114 µM), for the others: top-dose activity change, negative = inhibition, most hits filed as inhibitors | hit rate 4.4% among 390,000 | O75164; further: potency means the concentration at half of the fitted maximal effect; on the % scale 0 is the no-effect control and ±100 the full control effect; nearly all actives have a fitted effect of over 50% in size
Six1-Eya2 inh – blocks human Six1 binding to Eya2 | hit rate 0.56% among 360,000 | activity change, % (test concentration not listed) | AlphaScreen GST-Six1/His-Eya2 binding, biochemical; hits give low values; in the data active means activity change below about -65%; inconclusive means mostly about -30% to -63%; further: on the % scale 0 is the no-effect control and ±100 the full control effect
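AlphaScreen with GST-Six1 and His-Eya2 (5X mix: 250 nM and 500 nM), glutathione donor and nickel acceptor beads; buffer 50 mM Tris pH 8.0, 300 mM NaCl, 1 mM TCEP; 1 h at 37 C in the dark.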
HP1b chromo inh – inhibitors of HP1-beta chromodomain binding to methylated histone tails | AID 540317 | P83916 | AlphaScreen HP1-beta / biotin-H3K9me3 peptide binding | hit rate 0.56% among 390,000 | Potency, µM (top dose mostly 114 µM), without a hit: top-dose activity change, negative = inhibition, most hits filed as inhibitors; further: potency means the concentration at half of the fitted maximal effect; nearly all actives have a fitted effect of over 70% in size
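HP1-beta protein (50 nM final) preincubated 30 min at room temperature with biotinylated H3(1-18)K9me3 peptide (50 nM) in PBS pH 7.4, 0.01% Tween-20, then compound added for 30 min. AlphaScreen streptavidin donor/nickel chelate acceptor beads (10 ug/mL final), 30 min dark, luminescence read.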
Starred values were filed as active, the others as inactive; ? = inconclusive; nt = not tested or not shown; ! = not active in a repeat; [ ] = dose if it differs, or a comment. This is a sample that favours compounds with a hit; in the whole collection about 10% have one here. Unless noted, the call rests on the fitted dose curve; in most records, active means well fitted inhibition curve with a large enough effect; inconclusive means small, poorly fitted or top-dose-only effect; inactive means no such curve, though single readings can be large or run the other way.

SMILES | CtBP-E1A inh | G9a inh | BAZ2B inh | JMJD2A Tudor inh | Six1-Eya2 inh | HP1b chromo inh
O=C(Nc1ccc(-c2nc3ccccc3[nH]2)cc1)c1ccc2c(c1)OCO2 | 5 | 71µM* | ? | -26% | -5 | -21%
Cc1cc2c(cc(C(=O)N3CCC(C(=O)N4CCCC4)CC3)n2Cc2c(F)cccc2Cl)o1 | -9 | 50µM* | ? | 56µM* | -2 | -23%
Nc1c(C(=O)Nc2ccc(Cl)cc2)sc2nc(N3CCOCC3)c3c(c12)CCCC3 | nt | 22µM* | -13% | -19% | -4 | 13%
CCN(Cc1ccccc1)c1ccc(/C=N/NS(=O)(=O)c2cccc([N+](=O)[O-])c2)cc1 | -18 | 10µM* | ? | ? | -24 | ?
Cc1cc(C)cc(Oc2nc3c(c(=O)n(C)c(=O)n3C)n2Cc2ccc(F)cc2)c1 | nt | 5%[59 µM] | -1% | 8% | nt | 26%
Cc1ccc(OCCCCn2cnc3ccccc32)c(C)c1 | 6 | 7.9µM* | 25µM* | 1.6µM* | -2 | ?
O=C(c1cccs1)c1coc2ccc(O)c(CN(CCO)CCO)c12 | 4 | 40µM* | -2% | -13% | 5 | 11%
Cc1cccc(-n2c(C)n[nH]c2=S)c1 | 3 | ? | ? | 10µM* | 7 | 15%
CC(C)OC(=O)C(C#N)c1nc2ccccc2nc1N1CCCC1 (centres undefined) | -20 | 11µM* | -35% | -31% | -15 | 0%
CCc1ccccc1NC(=O)c1c(NC(=O)c2ccccc2)sc2c1CCCC2 | nt | 29%[59 µM] | 16% | 6% | nt | 42%
Cn1nc(C(=O)Nc2cccnc2)c2ccccc2c1=O | ? | -6%[12.7 µM] | -4% | 7% | ? | 21%
N=C1/C(=C/c2ccco2)C(=O)N=C2SC(CC(=O)N3CCCC3)=NN12 | -2 | 40µM* | ? | 79µM* | -4 | -4%
Cc1ccc(C(=O)Nc2ccc(-n3c(C)nc4ccccc4c3=O)cc2)cc1[N+](=O)[O-] | nt | 0%[59 µM] | 14% | -28% | nt | 55%
COc1cccc(-c2cnc3c(NC=O)cc(-c4ccc(O)c(OC)c4)cn23)c1 | -71* | nt | nt | nt | ? | nt
c1ccc(OCCN2CCOCC2)cc1 | 10 | -29%[2.33 µM] | 35µM* | 20µM* | -3 | ?
OC(COc1ccccc1F)CN1CCC(Cc2ccccc2)CC1 (centres undefined) | -12 | nt | -1% | -15% | 1 | 27%
COC(=O)Cc1cn(-c2ncc(C(F)(F)F)cc2Cl)c2ccccc12 | 12 | 45%[59 µM] | 56% | 37% | 26 | 112%
O=C(c1cc2c(s1)CCC2)N1C(=O)c2ccccc2S1(=O)=O | 4 | 40µM* | 50µM* | ? | 8 | 21%
Cc1[nH]nc2nc(SCC(=O)NCC3CCCO3)n(-c3ccc(Br)cc3)c(=N)c12 (centres undefined) | ? | -5%[12.7 µM] | -29% | -7% | -65* | 43%
O=C(CCCN1C(=O)/C(=C\c2cccs2)SC1=S)Nc1ccccn1 | -2 | ? | ? | ? | -10 | ?
Cc1ccc(NS(=O)(=O)c2cc3c(cc2Cl)NC(=O)CO3)cc1C | nt | nt | nt | -22% | nt | nt
Cc1cc(C)c2c(n1)sc1c(=O)n(-c3cc(Cl)ccc3C)nnc12 | nt | -16%[59 µM] | -14% | -11% | nt | 37%
COc1cc(-c2noc(-c3ccccc3C(=O)NCc3ccco3)n2)cc(OC)c1OC | -15 | 40µM* | -24% | -16% | 1 | -4%
Cc1c(P(=S)(c2ccccc2)c2ccccc2)[n+]2ccccc2n1CC(=O)c1ccccc1 | nt | nt | nt | -26% | nt | nt
CC(C)C[C@H](NC(=O)OC(C)(C)C)c1n[nH]c(=S)n1N | 8 | 10µM* | -18% | 4% | 0 | 27%
SMILES | CtBP-E1A inh | G9a inh | BAZ2B inh | JMJD2A Tudor inh | Six1-Eya2 inh | HP1b chromo inh
COc1ccc(OCC(=O)OCc2cc(=O)n3cc(C)sc3n2)cc1 | nt | 13%[59 µM] | -7% | -11% | nt | 5%
CCOc1ccccc1-n1c(=S)sc2c(=O)n(-c3ccccc3)c(=S)[nH]c21 | -9 | 16%[59 µM] | -30% | 79µM* | -18 | 24%
O=C(N/N=C/c1ccoc1)c1ccc(Br)cc1 | -13 | 53% | ? | -30% | -8 | 15%
CCCOc1ccc(-c2nonc2NC(=O)c2oc3ccc(Cl)cc3c2C)cc1OCCC | nt | 10%[59 µM] | 2% | -1% | nt | 37%
COc1cc(Cl)c(S(=O)(=O)N2CCN(c3c(C)cccc3C)CC2)cc1Cl | nt | 21%[59 µM] | 1% | 1% | nt | 55%
COCCCn1c(-c2ccc(S(=O)(=O)N3CCOCC3)cc2)csc1=Nc1ccccc1 | -7 | ? | ? | ? | -9 | ?
CC(NC(=O)COc1ncnc2cc([N+](=O)[O-])ccc12)c1ccccc1 (centres undefined) | -3 | 9%[59 µM] | -10% | -17% | 0 | 19%
COc1cccc(-c2sc3ccc(OC)cc3c2-c2ccc(C(N)=O)cc2)c1 | 0 | 0%[0.501 µM] | 3% | -17% | 0 | 19%
CCn1c(C(=O)N2CCC(C(=O)NCCc3ccc(OC)cc3OC)CC2)cc2sccc21 | nt | -27%[59 µM] | -16% | -17% | nt | 7%
COc1ccc(-c2ncc3ccccn23)cc1 | 6 | -41% | -16% | -30% | -21 | 14%
CCN(CC)c1ccc(NC(=O)CCCCC(=O)Nc2ccc(N(CC)CC)cc2)cc1 | nt | nt | nt | -31% | -1 | 8%
Nc1ccccc1SCC(=O)Nc1nccs1 | 3 | ? | -2% | 4%[57.1 µM] | -3 | 34%
CCOc1cccc(OCCOCCNC(C)(C)C)c1 | -3 | 14µM* | 45µM* | 22µM* | 9 | -51%
Cc1sc2ncnc(SCC(=O)NC(=O)NCc3ccco3)c2c1C | 1 | 50µM* | ? | -28% | -4 | 0%
CCN(c1ccc(OC)cc1)S(=O)(=O)c1nnc(NC(=O)COc2ccc(F)cc2)s1 | -7 | -50% | -26% | 35µM*! | -6 | 13%
CCc1nnc2c(Nc3cccc(F)c3)nc3ccc(C(=O)c4ccccc4)cc3n12 | nt | 5%[59 µM] | -3% | -19% | nt | 8%
O=C(CSc1n[nH]c(-c2ccccc2)n1)NCCCc1ccccc1 | nt | 12%[59 µM] | 5% | -12% | nt | 18%[57 µM]
CCC1CCCCN1C(=O)CSc1n[nH]c(-c2ccccc2)n1 (centres undefined) | nt | -30%[59 µM] | 0% | 3% | nt | 19%[57 µM]
CCc1cc(C(c2cccc(OC)c2)N2CCOCC2)c(NC(=O)c2ccccc2)s1 (centres undefined) | 5 | 5% | -31% | -23% | -2 | 29%
